# LmPK inh: blocks Leishmania mexicana pyruvate kinase activity. purified LmPK, Kinase-Glo ATP luminescence, 1 h. Potency, µM (highest dose often 57.5 µM), without a hit: at the highest dose activity change, negative = inhibition, actives largely listed as inhibitors. hit rate 0.37% among 290,000
#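 Purified LmPK (0.1 nM) with 0.5 mM PEP and 0.1 mM ADP in imidazole buffer pH 7.2 with MgCl2/KCl, 1 h at room temperature. ATP formed was read by luciferase luminescence and normalized to no-enzyme and uninhibited controls.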
# Tb PYK inh: inhibitors of Trypanosoma brucei pyruvate kinase; TbPYK enzyme, Kinase-Glo Plus ATP luminescence, 45 min; Potency, µM (titrated, usually from 76.8 µM), without a hit: at the top dose activity, negative = inhibition, most hits filed as inhibitors; hit rate 0.12% among 410,000; also: nearly all actives have a fitted effect of over 50% in size
#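 T. brucei PYK with substrate was exposed to pin-transferred compounds across a concentration series, then started with 130 uM ADP (final). After 45 min at room temperature, Kinase-Glo Plus luminescence was read, normalized and curve-fitted.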
# RE007 growth inh: less growth of the S. pombe RE007 Vpr strain; S. pombe RE007 Vpr strain, BacTiter-Glo ATP luminescence, 24 h; Potency, µM (titrated, usually from 92.2 µM), for the others: top-dose activity change, negative = less growth, actives largely listed as inhibitors; hit rate 0.21% among 360,000; active = well fitted falling curve with a large enough effect; inconclusive = small, poorly fitted or top-dose-only effect; inactive = no such curve, though single readings can be large or run the other way; also: nearly all actives have a fitted effect of over 50% in size
#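 Fission yeast RE007 carrying one integrated HIV-1 vpr copy, seeded at OD 0.01 in PMG+AL medium with 23 nL pinned compound. Grown 24 h at 30 degrees; viability read by BacTiter-Glo luminescence after 5 min.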
# FBPA Giardia inh: inhibitors of Giardia lamblia fructose-1,6-bisphosphate aldolase | purified Giardia FBPA | A8B2U2 | hit rate 0.71% among 290,000 | Potency, µM (doses to about 59.6 µM), inactives show at the top dose activity, negative = inhibition, actives largely listed as inhibitors; also: nearly all actives have a fitted effect of over 55% in size
# Target sequence (A8B2U2 whole entry, looked up): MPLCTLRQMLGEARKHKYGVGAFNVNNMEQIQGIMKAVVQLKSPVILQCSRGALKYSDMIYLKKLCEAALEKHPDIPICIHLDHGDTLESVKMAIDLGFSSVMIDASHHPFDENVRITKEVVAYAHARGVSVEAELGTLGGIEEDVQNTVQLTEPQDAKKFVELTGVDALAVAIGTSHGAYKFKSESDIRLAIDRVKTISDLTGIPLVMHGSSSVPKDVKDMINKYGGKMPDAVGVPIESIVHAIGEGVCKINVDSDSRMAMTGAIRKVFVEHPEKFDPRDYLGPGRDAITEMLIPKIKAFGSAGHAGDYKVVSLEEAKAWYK
#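 Giardia FBPA (40 nM reagent) was preincubated 10 min at RT with compound (up to 57.5 uM final), then substrate plus GAPDH/TPI/NAD/arsenate coupling system with diaphorase/resazurin was added; resorufin fluorescence (525/598 nm) was read after 20 min.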
# * = called active by the depositor; ? = inconclusive; · = no result given; [ ] = dose if it differs, or a comment. Hits are enriched below; roughly 0.95% of the tested compounds scored in any of these assays. Unless noted, calls follow the shape of the dose curve; as a rule, active = well fitted curve in the direction sought with a large enough effect; inconclusive = small, poorly fitted or top-dose-only effect, or another doubt; inactive = no such curve, though single readings can be large; an effect the other way counts as inactive or inconclusive. % is scaled to controls: 0 for no effect and ±100 for the full control effect; potency is read from the fitted curve at half-maximal effect.
SMILES,LmPK inh,Tb PYK inh,RE007 growth inh,FBPA Giardia inh
CCCNC(=O)c1nnsc1S(=O)c1ccc(Cl)cc1 (stereo unspecified),-4%,-13%,3.5µM*,-23%
Cc1cc(OCC(=O)Nc2cc(-c3nc4ccccc4[nH]3)ccc2C)ccc1Cl,·,-2%,·,·
CCOC(=O)c1ccc(CC(=O)c2ccc(O)c(O)c2O)o1,6%,-1%,4%,11µM*
CCC(COC(C)=O)Nc1nc2c([nH]1)c(=O)n(C)c(=O)n2C (stereo unspecified),2%,-3%,4%,0%
CCOc1cccc(N2C(=O)CC(N(CCc3ccc(OC)c(OC)c3)C(=O)CC)C2=O)c1 (stereo unspecified),0%,0%,-1%,-1%
CCCNC(=O)OC[C@@H]1O[C@H](CCO/N=C(\C)CCC(=O)OC[C@@H]2O[C@H](C#Cc3ccccc3)C=C[C@@H]2Oc2ccc(C)cc2)C=C[C@@H]1Oc1ccc(OC)cc1,·,·,·,0%[12.9 µM]
Oc1[nH]c(=S)sc1C=C1N=c2ccccc2=N1,16µM*,?,4%,-9%
Cc1ccc(S(=O)(=O)N(Cc2n[nH]c(=S)n2-c2ccccc2)c2ccccc2)cc1,-24%,7.9µM*,10%,18%
Clc1ccc(-c2nc3ccc(Cl)cn3c2Cc2cccc(Cl)c2)cc1,·,-6%,3%,·
CC[n+]1c(/C=C/C=C/c2ccc(N(C)C)cc2)sc2ccccc21,16µM*,?,6.3µM*,-2%
O=C(OCn1ncc(Cl)c(Cl)c1=O)c1ccc(F)cc1,2%,·,·,3%
CCCCCCCCCCCCCCCC[n+]1cccc2ccccc21,-7%,-23%,11µM*,3%
COC1=C(OC)C(=O)C(Sc2ccc3ccccc3c2)=CC1=O,·,1.8µM*,7.1µM*,·
CN(C)c1ccc(/C=C/c2nc3ccccc3s2)cc1,-19%,-12%,?,·
O=C(NC(=S)Nc1ccc(CN2CCOCC2)cc1)c1cccc([N+](=O)[O-])c1,-1%,3%,-21%,4%
COc1ccc(O)c(N)c1,?,·,·,3.5µM*
N/C(=N\OC(=O)/C=C/c1ccccc1)c1ccccc1,14µM*,-5%,-10%,-1%
CCOC(=O)c1c(-c2ccc(OC)cc2)csc1NC(=O)CNCc1ccco1,4%,8%,-19%,?
CCc1ccccc1N1CSC2=C(C#N)C(c3cc(OC)c(OC)cc3OC)CC(=O)N2C1 (stereo unspecified),-6%,10µM*,-6%,4.5µM*
Cc1ccc(C(=O)NCC(c2cccs2)S(=O)(=O)c2cccs2)cc1 (stereo unspecified),·,0%,·,·
Cc1cc(O)c(C(C)C)cc1N=Cc1ccccc1O,3%,-21%,11%,3.5µM*
Cc1onc(-c2ccccc2)c1C(=O)N[C@@H]1C(=O)N2[C@@H](C(=O)O)C(C)(C)S[C@@H]12,·,-10%,·,·
CCOC(=O)CC(CC(C)=O)C(=O)OCC (stereo unspecified),·,·,·,0%
Cc1ccc(/C=C2/NC(=O)N(c3ccccc3)C2=O)o1,1%,?,63µM*,-30%
CCCN1CCC(=O)N(C(CSc2ccc(Br)cc2)Cc2ccccc2)CC1 (stereo unspecified),·,·,·,0%
SMILES,LmPK inh,Tb PYK inh,RE007 growth inh,FBPA Giardia inh
O=C(Oc1ccccc1F)c1nc(SCc2ccc(F)cc2)ncc1Cl,·,-2%,·,·
Cc1cc(C)c(SSc2nnnn2-c2ccccc2)c(C)c1,·,3.5µM*,13%,·
Cc1nonc1C(=O)N/N=C/c1cccc(O)c1,14µM*,-26%,-23%,0%
NS(=O)(=O)c1ccc(CCNC(=O)c2cccc3ccccc23)cc1,-5%,2%,6%,1%
C[n+]1cccc2cccc([O-])c21,-3%,-4%,4%,0.45µM*
O=C1[C@@H]2C(c3cccnc3)=NO[C@@H]2C(=O)N1c1ccc2ccccc2c1,-2%,-8%,14µM*,-3%
O=C1c2cccc3cccc(c23)C(=O)N1/N=C/c1ccc(O)cc1O,3%,-2%,8%,-2%
CNc1cc(-c2ccccc2C(F)(F)F)ncn1,·,·,·,-2%
Cc1cccc(-n2ncc3c(N4CCN(c5ccccc5)CC4)ncnc32)c1,·,-4%[15.4 µM],·,·
COC(=O)c1nn(-c2ccc3c(c2)OCO3)cc1O,18µM*,-1%,-21%,·
CCCn1c(-c2ccc(OC)cc2)nc2ccccc21,-2%,6%,-10%,-1%
CC(C)(C)NC(=O)[C@@H]1C[C@H]2CCCC[C@@H]2CN1C[C@H](O)[C@H](Cc1ccccc1)NC(=O)[C@@H](CC(N)=O)NC(=O)c1ccc2ccccc2n1,·,·,·,0%[21.7 µM]
C=CC(C1=CC(=O)C(OC)=CC1=O)c1ccccc1 (stereo unspecified),·,·,·,20µM*
CC(=O)NC(=S)Nc1ccc(S(=O)(=O)N2CCOCC2)cc1,-1%,-1%,25%,2%
CSc1ccc(C(=S)N2CCN(C)CC2)cc1,-4%,?,8%,-23%
COc1ccccc1-n1c(-c2cccnc2)n[nH]c1=S,14µM*,?,12%,-29%
CCOc1ccc(C(=O)CCN2CCCCCC2)cc1,-6%,-20%,16µM*,-7%
CN1/C(=C/c2cc[n+](C)c3ccccc23)C=Cc2ccccc21,?,-25%,10µM*,?
CCN1C(C(=O)c2ccccc2)=C(OC(=O)COc2ccccc2)c2ccccc2S1(=O)=O,·,0%,·,·
O=C(O)c1ccc2c(c1)C(=O)N([C@H](Cc1ccc(F)cc1)C(=O)O)C2=O,·,·,·,10%
COC(=O)c1ccc2nc(-c3ccco3)c(Cc3ccc(OC)cc3C)n2c1,·,14µM*,-3%,·
CCN(CC)C1CC(=O)N(c2cccc(Cl)c2)C1=O (stereo unspecified),-1%,-2%,5.6µM*,12%
COc1ccc(CNc2nc(-c3ccc(N(C)C)cc3)nc3ccccc23)c(OC)c1,·,·,·,18µM*
c1ccc(-c2ccccc2OCCOCCN2CCOCC2)cc1,-1%,17%,-11%,14µM*
O=C1C2=CC[C@H]3C(=O)N(Cc4ccc5c(c4)OCO5)C(=O)[C@@H]3[C@@H]2[C@H](O)[C@@H]2O[C@H]12,·,·,·,0%[12.9 µM]
CCN(CCCNC(=O)c1cc2cc3ccc(OC)cc3nc2s1)c1ccccc1,·,1%,·,·
COC1=CC(=O)C=C(OC)C1=O,·,?,-15%[18.4 µM],7.1µM*
CCCC[C@H](CC)CN=C(N)NC(N)=NCCCCCCN=C(N)NC(N)=NC[C@@H](CC)CCCC,·,·,·,0%[21.7 µM]
c1c2c(cc3sc(N4CCOCC4)nc13)OCCO2,14µM*,?,?,0%
O=S(=O)(c1ccc2nc(-c3ccco3)c(-c3ccco3)nc2c1)N1CCOCC1,-5%,16µM*,0%,2.5µM*
